# Legend:
# Test in all cases: DAPPL (digital affinity profiling via proximity ligation, sequencing); 10 mM Tris-HCl pH 7.5, 50 mM NaCl, 1 mM DTT, 4% glycerol, room temperature, 30 min; GST-TFs on glutathione beads, 16-mer random dsDNA library, 0.1% formaldehyde crosslink after washing; high values mean tight binding
# FEV = target: T1, FEV (Homo sapiens, UniProt Q99581 1-238); conditions: protein: recombinant; tags: N-terminal GST; dsDNA, one strand shown
# T1 sequence: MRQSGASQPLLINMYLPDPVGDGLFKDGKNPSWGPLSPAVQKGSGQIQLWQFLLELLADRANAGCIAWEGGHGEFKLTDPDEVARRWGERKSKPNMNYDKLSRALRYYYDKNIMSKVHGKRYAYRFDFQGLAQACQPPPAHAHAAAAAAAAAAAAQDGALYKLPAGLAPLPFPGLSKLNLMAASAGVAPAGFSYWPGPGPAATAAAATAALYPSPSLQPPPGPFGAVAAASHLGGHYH
# Method in brief: (§1)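 Human transcription factors were made in yeast as GST fusions, captured on glutathione beads and barcoded with DNA. With a tag-only sample included, the pool was incubated with 200 nmole of a random double-stranded 16-mer DNA library in Tris/NaCl/DTT/glycerol buffer at room temperature for 30 min, then crosslinked with 0.1% formaldehyde after washing, ligated by proximity, amplified and sequenced. For binding signal, each hexamer's read frequency for a factor is divided by its frequency for the tag-only sample.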
# ETV5 = ETV5 (Homo sapiens, UniProt P41161 1-510); conditions: protein: recombinant; tags: N-terminal GST; dsDNA, one strand shown
# Chain of ETV5 (P41161 whole entry): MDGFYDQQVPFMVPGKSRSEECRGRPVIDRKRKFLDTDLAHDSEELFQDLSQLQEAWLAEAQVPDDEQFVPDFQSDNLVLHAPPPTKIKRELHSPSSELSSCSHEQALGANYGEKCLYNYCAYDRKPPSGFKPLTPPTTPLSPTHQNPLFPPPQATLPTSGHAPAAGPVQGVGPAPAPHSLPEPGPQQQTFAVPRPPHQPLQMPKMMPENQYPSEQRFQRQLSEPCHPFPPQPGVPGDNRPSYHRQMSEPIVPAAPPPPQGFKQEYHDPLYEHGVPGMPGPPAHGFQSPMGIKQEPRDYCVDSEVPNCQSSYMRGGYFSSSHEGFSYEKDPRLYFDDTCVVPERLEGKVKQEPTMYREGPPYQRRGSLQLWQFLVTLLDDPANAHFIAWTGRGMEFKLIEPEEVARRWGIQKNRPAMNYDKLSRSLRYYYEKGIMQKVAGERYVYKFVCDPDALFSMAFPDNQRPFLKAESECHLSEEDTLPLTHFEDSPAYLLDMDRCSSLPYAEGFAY
# Method in brief: as §1
# HSF1 = HSF1 (Homo sapiens, UniProt Q00613 1-529); conditions: protein: recombinant; tags: N-terminal GST; chain copies: 3; dsDNA, one strand shown
# Chain of HSF1 (Q00613 whole entry): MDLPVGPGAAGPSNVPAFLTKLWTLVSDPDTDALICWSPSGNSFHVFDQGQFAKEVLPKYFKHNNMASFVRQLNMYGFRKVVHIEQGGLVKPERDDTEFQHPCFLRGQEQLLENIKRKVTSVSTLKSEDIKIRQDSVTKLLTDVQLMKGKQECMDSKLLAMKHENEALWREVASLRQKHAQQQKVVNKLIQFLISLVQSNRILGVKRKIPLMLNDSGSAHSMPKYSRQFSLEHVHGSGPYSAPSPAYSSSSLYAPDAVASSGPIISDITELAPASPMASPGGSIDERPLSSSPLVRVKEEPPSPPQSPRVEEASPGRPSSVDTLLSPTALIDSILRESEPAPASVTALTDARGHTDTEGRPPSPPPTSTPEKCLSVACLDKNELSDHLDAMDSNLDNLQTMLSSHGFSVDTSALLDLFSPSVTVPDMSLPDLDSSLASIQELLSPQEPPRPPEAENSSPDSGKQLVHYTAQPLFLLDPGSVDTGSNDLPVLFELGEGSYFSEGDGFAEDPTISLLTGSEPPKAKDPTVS
# Method in brief: as §1
# SPIC = target: T2, SPIC (Homo sapiens, UniProt Q8N5J4 1-248); conditions: protein: recombinant; tags: N-terminal GST; dsDNA, one strand shown
# T2 sequence: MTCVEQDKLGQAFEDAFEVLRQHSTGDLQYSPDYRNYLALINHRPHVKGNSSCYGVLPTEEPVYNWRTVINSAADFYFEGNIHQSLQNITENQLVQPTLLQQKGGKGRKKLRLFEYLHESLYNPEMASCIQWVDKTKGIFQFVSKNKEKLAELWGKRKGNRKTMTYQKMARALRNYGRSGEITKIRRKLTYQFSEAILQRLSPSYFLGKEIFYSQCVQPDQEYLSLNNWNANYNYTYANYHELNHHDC
# Method in brief: as §1
# ELF4 = ELF4 (Homo sapiens, UniProt Q99607 1-663); conditions: protein: recombinant; tags: N-terminal GST; dsDNA, one strand shown
# Chain of ELF4 (Q99607 whole entry): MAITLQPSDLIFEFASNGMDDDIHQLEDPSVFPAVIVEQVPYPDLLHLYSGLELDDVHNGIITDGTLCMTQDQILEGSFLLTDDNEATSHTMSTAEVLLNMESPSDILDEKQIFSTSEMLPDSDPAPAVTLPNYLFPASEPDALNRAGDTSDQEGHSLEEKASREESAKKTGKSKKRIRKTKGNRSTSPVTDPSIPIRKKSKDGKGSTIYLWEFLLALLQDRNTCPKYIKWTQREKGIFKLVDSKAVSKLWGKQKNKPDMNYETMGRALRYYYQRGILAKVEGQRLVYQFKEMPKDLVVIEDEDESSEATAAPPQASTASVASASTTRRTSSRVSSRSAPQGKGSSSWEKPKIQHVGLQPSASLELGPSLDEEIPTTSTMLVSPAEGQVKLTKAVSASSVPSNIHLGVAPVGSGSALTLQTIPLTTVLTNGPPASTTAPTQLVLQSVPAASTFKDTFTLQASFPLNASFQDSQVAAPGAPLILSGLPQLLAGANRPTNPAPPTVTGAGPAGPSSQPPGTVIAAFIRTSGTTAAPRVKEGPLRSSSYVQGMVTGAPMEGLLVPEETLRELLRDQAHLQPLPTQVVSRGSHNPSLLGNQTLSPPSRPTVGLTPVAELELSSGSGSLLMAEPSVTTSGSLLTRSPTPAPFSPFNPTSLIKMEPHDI
# Method in brief: as §1
# ELK4 = target: T3, ELK4 (Homo sapiens, UniProt P28324-2 1-405); conditions: protein: recombinant; tags: N-terminal GST; dsDNA, one strand shown
# T3 sequence: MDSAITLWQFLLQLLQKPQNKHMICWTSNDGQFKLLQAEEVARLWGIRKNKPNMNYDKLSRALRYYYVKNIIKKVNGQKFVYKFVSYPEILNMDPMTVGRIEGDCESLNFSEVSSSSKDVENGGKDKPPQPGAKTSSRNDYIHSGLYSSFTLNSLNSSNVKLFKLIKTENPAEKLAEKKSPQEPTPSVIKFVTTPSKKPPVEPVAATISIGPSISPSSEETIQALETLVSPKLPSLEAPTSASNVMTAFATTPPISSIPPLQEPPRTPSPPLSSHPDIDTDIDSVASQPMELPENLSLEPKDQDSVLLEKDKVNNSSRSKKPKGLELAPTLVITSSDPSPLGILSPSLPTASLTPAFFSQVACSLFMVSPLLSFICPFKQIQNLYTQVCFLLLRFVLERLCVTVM
# Method in brief: as §1
# ETV2 = target: T4, ETV2 (Homo sapiens, UniProt O00321 1-342); conditions: protein: recombinant; tags: N-terminal GST; dsDNA, one strand shown
# T4 sequence: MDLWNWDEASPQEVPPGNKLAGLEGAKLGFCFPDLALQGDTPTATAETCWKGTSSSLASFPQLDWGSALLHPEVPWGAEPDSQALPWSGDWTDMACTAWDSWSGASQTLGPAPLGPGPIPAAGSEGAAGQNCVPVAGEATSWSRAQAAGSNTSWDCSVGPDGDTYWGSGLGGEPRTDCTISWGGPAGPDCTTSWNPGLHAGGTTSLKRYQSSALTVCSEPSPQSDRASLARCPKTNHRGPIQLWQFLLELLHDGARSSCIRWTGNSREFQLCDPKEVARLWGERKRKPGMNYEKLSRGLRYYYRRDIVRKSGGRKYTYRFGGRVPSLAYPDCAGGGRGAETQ
# Method in brief: as §1
# ELF3 = target: T5, ELF3 (Homo sapiens, UniProt P78545 1-371); conditions: protein: recombinant; tags: N-terminal GST; dsDNA, one strand shown
# T5 sequence: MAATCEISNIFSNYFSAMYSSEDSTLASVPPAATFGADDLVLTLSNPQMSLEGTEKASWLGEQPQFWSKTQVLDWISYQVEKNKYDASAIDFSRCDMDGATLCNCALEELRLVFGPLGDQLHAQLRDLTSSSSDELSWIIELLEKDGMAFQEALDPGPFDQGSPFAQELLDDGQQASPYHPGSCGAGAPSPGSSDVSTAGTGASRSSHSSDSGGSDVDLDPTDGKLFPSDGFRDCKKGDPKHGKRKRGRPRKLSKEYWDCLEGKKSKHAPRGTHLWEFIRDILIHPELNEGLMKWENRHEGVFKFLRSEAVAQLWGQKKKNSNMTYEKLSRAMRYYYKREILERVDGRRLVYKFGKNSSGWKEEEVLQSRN
# Method in brief: as §1
# CRX = CRX (Homo sapiens, UniProt O43186 1-299); conditions: protein: recombinant; tags: N-terminal GST; dsDNA, one strand shown
# Chain of CRX (O43186 whole entry): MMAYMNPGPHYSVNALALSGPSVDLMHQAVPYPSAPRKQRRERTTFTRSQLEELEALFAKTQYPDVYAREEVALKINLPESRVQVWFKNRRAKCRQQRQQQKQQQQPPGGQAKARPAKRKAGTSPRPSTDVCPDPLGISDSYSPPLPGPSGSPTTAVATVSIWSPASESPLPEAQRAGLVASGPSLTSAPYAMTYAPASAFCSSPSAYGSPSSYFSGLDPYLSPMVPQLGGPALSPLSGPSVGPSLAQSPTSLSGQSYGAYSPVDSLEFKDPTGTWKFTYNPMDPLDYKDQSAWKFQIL
# Method in brief: as §1
# ETV1 = ETV1 (Homo sapiens, UniProt P50549 1-477); conditions: protein: recombinant; tags: N-terminal GST; dsDNA, one strand shown
# Chain of ETV1 (P50549 whole entry): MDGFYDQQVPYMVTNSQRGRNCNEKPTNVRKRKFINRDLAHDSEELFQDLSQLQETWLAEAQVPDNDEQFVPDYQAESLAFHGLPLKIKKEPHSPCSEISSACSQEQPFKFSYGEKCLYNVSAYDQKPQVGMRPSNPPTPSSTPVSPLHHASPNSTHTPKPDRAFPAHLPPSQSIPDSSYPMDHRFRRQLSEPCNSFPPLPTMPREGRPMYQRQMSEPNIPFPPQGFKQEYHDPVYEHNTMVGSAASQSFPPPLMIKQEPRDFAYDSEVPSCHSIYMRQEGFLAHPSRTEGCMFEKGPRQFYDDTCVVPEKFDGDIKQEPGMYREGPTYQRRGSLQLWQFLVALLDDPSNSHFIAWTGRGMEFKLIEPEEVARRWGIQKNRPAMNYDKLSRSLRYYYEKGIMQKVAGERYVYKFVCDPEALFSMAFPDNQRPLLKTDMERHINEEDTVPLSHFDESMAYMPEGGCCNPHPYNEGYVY
# Method in brief: as §1
# ERF = target: T6, ERF (Homo sapiens, UniProt P50548 1-548); conditions: protein: recombinant; tags: N-terminal GST; dsDNA, one strand shown
# T6 sequence: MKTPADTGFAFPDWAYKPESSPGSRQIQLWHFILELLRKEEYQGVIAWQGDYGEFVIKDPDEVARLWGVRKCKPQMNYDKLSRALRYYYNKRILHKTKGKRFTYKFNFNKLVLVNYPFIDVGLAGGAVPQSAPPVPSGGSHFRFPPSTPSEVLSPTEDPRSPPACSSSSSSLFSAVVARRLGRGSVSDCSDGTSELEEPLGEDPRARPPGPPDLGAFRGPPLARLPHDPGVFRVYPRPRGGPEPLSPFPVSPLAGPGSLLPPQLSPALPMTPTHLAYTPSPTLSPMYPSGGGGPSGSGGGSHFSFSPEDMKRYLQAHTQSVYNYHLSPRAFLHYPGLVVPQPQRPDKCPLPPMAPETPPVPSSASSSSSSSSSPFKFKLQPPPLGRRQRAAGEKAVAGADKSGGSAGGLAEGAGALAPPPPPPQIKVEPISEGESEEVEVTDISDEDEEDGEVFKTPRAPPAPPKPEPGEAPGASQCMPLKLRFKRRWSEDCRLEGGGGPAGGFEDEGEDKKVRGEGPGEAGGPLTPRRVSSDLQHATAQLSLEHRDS
# Method in brief: as §1
# ETV3L = target: T7, ETV3L (Homo sapiens, UniProt Q6ZN32 1-361); conditions: protein: recombinant; tags: N-terminal GST; dsDNA, one strand shown
# T7 sequence: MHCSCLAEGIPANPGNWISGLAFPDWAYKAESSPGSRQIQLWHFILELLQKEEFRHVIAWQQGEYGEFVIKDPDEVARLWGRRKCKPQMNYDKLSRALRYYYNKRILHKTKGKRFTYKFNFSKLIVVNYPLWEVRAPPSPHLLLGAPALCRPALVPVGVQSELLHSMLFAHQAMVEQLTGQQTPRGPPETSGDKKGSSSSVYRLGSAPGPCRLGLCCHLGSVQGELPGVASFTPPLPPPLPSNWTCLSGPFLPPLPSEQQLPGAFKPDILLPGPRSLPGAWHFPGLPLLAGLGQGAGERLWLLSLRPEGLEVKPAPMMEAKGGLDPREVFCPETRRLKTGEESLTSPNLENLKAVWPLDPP
# Method in brief: as §1
# ETS2 = target: T8, ETS2 (Homo sapiens, UniProt P15036 1-469); conditions: protein: recombinant; tags: N-terminal GST; dsDNA, one strand shown
# T8 sequence: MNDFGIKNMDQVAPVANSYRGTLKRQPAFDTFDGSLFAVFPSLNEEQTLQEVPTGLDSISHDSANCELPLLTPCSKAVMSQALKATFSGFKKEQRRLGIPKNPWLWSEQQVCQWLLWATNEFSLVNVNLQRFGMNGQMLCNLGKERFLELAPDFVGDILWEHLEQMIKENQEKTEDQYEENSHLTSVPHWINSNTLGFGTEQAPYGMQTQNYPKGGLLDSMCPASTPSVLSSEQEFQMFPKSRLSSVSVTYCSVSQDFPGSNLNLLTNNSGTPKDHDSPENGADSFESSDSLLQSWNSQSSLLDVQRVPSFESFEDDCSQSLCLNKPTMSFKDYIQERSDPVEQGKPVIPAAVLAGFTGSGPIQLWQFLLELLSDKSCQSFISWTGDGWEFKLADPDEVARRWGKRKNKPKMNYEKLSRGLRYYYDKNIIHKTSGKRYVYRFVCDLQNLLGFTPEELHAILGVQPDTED
# Method in brief: as §1
# SPDEF = target: T9, SPDEF (Homo sapiens, UniProt O95238 1-335); conditions: protein: recombinant; tags: N-terminal GST; dsDNA, one strand shown
# T9 sequence: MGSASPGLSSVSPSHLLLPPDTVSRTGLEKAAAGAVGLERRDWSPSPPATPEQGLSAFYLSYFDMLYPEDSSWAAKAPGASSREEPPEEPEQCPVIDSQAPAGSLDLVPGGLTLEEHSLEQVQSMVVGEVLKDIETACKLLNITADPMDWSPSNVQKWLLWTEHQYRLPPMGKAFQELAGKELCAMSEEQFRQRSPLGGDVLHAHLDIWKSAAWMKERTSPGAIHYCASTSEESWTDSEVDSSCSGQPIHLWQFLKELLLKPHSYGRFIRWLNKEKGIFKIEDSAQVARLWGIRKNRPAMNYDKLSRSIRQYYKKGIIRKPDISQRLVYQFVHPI
# Method in brief: as §1
# ETV7 = target: T10, ETV7 (Homo sapiens, UniProt Q9Y603 1-341); conditions: protein: recombinant; tags: N-terminal GST; dsDNA, one strand shown
# T10 sequence: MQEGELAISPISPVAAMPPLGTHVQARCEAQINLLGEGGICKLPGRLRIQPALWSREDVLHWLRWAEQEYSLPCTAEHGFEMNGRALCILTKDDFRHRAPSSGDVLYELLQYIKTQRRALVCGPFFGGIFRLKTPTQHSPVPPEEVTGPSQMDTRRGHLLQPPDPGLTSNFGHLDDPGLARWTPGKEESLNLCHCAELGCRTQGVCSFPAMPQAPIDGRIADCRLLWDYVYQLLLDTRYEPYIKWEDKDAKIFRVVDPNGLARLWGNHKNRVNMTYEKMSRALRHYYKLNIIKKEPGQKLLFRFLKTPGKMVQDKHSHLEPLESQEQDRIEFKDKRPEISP
# Method in brief: as §1
# ELF5 = target: T11, ELF5 (Homo sapiens, UniProt Q9UKW6-2 1-255); conditions: protein: recombinant; tags: N-terminal GST; dsDNA, one strand shown
# T11 sequence: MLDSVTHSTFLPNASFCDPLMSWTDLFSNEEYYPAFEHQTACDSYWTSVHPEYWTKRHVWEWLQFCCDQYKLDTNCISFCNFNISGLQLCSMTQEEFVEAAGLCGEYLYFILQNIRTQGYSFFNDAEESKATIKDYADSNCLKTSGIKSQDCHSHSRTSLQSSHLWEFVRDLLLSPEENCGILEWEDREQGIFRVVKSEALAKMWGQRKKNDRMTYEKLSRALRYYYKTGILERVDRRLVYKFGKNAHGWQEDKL
# Method in brief: as §1
# ETV3 = target: T12, ETV3 (Homo sapiens, UniProt P41162-2 1-143); conditions: protein: recombinant; tags: N-terminal GST; dsDNA, one strand shown
# T12 sequence: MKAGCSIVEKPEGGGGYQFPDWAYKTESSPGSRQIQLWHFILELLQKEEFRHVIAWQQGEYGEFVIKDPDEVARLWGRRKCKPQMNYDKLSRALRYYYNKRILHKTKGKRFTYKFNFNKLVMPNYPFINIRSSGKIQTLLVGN
# Method in brief: as §1
# ETV6 = ETV6 (Homo sapiens, UniProt P41212 1-452); conditions: protein: recombinant; tags: N-terminal GST; dsDNA, one strand shown
# Chain of ETV6 (P41212 whole entry): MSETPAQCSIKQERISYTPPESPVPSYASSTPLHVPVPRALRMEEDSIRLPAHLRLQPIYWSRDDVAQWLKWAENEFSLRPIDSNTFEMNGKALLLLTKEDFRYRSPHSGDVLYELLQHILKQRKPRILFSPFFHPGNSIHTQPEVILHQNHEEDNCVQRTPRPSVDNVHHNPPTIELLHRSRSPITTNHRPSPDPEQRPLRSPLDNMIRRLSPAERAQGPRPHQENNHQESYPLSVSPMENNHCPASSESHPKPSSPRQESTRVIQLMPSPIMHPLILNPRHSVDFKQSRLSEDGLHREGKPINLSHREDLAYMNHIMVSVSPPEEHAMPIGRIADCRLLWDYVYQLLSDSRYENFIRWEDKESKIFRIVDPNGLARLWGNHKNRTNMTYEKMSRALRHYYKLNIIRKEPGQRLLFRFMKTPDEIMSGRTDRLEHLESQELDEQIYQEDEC
# Method in brief: as §1
sequence,measurement,setting,value
AACCCC,binding signal,FEV,"1.24 fold enrichment (6-mer frequency, TF over GST control)"
same,binding signal,ETV5,"1.14 fold enrichment (6-mer frequency, TF over GST control)"
same,binding signal,HSF1,"1.03 fold enrichment (6-mer frequency, TF over GST control)"
same,binding signal,SPIC,"1.33 fold enrichment (6-mer frequency, TF over GST control)"
same,binding signal,ELF4,"1.29 fold enrichment (6-mer frequency, TF over GST control)"
same,binding signal,ELK4,"1.36 fold enrichment (6-mer frequency, TF over GST control)"
same,binding signal,ETV2,"1.18 fold enrichment (6-mer frequency, TF over GST control)"
same,binding signal,ELF3,"1.22 fold enrichment (6-mer frequency, TF over GST control)"
same,binding signal,CRX,"1.21 fold enrichment (6-mer frequency, TF over GST control)"
same,binding signal,ETV1,"1.08 fold enrichment (6-mer frequency, TF over GST control)"
same,binding signal,ERF,"1.03 fold enrichment (6-mer frequency, TF over GST control)"
same,binding signal,ETV3L,"1.18 fold enrichment (6-mer frequency, TF over GST control)"
same,binding signal,ETS2,"1.21 fold enrichment (6-mer frequency, TF over GST control)"
same,binding signal,SPDEF,"1.14 fold enrichment (6-mer frequency, TF over GST control)"
same,binding signal,ETV7,"1.11 fold enrichment (6-mer frequency, TF over GST control)"
same,binding signal,ELF5,"1.13 fold enrichment (6-mer frequency, TF over GST control)"
same,binding signal,ETV3,"1.07 fold enrichment (6-mer frequency, TF over GST control)"
same,binding signal,ETV6,"1.18 fold enrichment (6-mer frequency, TF over GST control)"
